Results on eleven molecules are retold here after PubChem BioAssay (NCATS).

Results filed as inconclusive are left out. Entries that show only a call come without a potency. Activity calls are given as the source filed them. Calls follow the shape of the dose curve; as a rule, active = well fitted inhibition curve with a large enough effect; inconclusive = small, poorly fitted or top-dose-only effect; inactive = flat fitted curve, though single readings scatter.

Sequence of Calcium and integrin-binding protein 1 (Homo sapiens) (Q99828 whole entry, looked up): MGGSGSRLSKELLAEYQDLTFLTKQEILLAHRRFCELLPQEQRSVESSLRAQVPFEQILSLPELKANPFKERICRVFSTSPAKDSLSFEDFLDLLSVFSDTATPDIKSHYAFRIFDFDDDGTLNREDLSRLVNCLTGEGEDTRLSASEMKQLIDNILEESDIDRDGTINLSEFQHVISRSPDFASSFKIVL

The experiment has as its target Calcium and integrin-binding protein 1 (Homo sapiens) (UniProt Q99828). The experiment in a line: Primary qHTS for Identification of Calcium Integrin Binding Protein 1 (CIB1) Competitor (AID 1508620). Also: top concentration of the series differs between compounds. The following applies: CIB1-GST / FITC-alphaIIb peptide fluorescence polarization; series mostly up to 114 µM. In outline: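 Fluorescence polarization competition: GST-tagged CIB1 (1 uM final) preincubated with compound 15 min at room temperature, then FITC-labelled alphaIIb peptide (100 nM final) added. After 15 min at room temperature, polarization read at Ex 480/Em 540.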
With `Cc1onc(C(=O)N2CCN(C(c3ccc(Cl)cc3)c3ccc(Cl)cc3)CC2)c1[N+](=O)[O-]`, the Potency result is “inactive”.
In the case of `COC(=O)Cc1cc2c(c([N+](=O)[O-])c1)N(C(=O)CC[C@H](N)C(=O)O)CC2` it was “inactive”; in that of `CC1COC(Nc2ccc3ncnc(Nc4ccc(OCc5nccs5)c(Cl)c4)c3c2)=N1` (stereo unspecified), “inactive”; in that of `CC(=O)O[C@@](C)(C(=O)/C=C/C(C)(C)O)[C@H]1[C@H](O)C[C@@]2(C)[C@@H]3CC=C4[C@@H](C=C(O)C(=O)C4(C)C)[C@]3(C)C(=O)C[C@]12C`, “inactive”.
`C[C@H]1CC[C@@H]2N(C1)C[C@@H]1[C@H]([C@@H](O)[C@H](O)[C@]3(O)[C@H]1C[C@@]14OC5(O)[C@@H](C[C@@H](O)[C@@H]31)[C@]4(C)CC[C@@H]5O)[C@]2(C)O`: the Potency result was “inactive”.
Take `OC[C@H]1O[C@@H](O[C@H]2[C@H](OCCc3ccccc3)O[C@H](CO)[C@@H](O)[C@@H]2O)[C@H](O)[C@@H](O)[C@@H]1O`: the Potency entry was “inactive”.
In the case of `CC1=CC2/C=C(\C)CC[C@@H](O)[C@@H](O)[C@@H]3O[C@@H]3C(=O)[C@]23C(=O)N[C@@H](CC(C)C)[C@@H]3[C@@H]1C` (stereo partly specified) it was “inactive”; in that of `Cc1ccccc1-n1c([C@H](C)Nc2nc(N)nc3nc[nH]c23)nc2cccc(C)c2c1=O`, “inactive”; in that of `C=C1CCC2C(C)(C)C(O)CCC2(C)C1CCC(C)CCOC(C)=O` (stereo unspecified), “inactive”.
Consider `CO/N=C(/C(=O)N[C@@H]1C(=O)N2C(C(=O)O)=C(Cn3ccc(=N)n3CCO)CS[C@H]12)c1csc(N)n1`, for which the Potency entry is “inactive”.
With `CC(=O)OC1CC2C3(C)CCC(OC(=O)CC(=O)O)C(C)(C)C3CCC2(C)C2(C)CCC(C3(C)CCC(=O)O3)C12` (stereo unspecified), the Potency entry is “inactive”.
